Screens (PubChem)
The sample as a whole holds a higher share of hits than the screen did.
TTR transcr act = TTR transcription activators in neuroblastoma reporter cells, primary screen, cell-based, luminescence, SH-SY5Y, TTR promoter Gaussia luciferase. 100% = recombinant luciferase protein wells. activation, % at 16.7 µM. 1.3% of 92,000 active;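 active means activation above the mean of all tested compounds plus 3 SD, cut at about 9.5% in these data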;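 further: cells exposed to compounds for one day before reading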
HuH7 TTR inh = TTR promoter reporter inhibitors in hepatoma cells, counter-screen for TTR transcription activator project, cell-based, luminescence, HuH7 hepatoma; shares compounds with TTR transcr act; HuH7 TTR promoter-Gaussia luciferase reporter; inhibition, % at 16.7 µM; 4% of 1,100 active;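 active means average inhibition above the solvent-only control wells' mean plus 3 SD, cut at about 15% in these data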;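 further: inhibitors lower well luminescence so higher value means more inhibition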
TTR act confirm = TTR transcription activators, retest, confirmation, cell-based, luminescence, SH-SY5Y, triplicate. SHSY5Y TTR promoter Gaussia luciferase; 100% = purified Lucia enzyme wells, no cells. 1,100 tested, under 10 active. shares compounds with TTR transcr act. AID 1117280, 2014. activation, % at 16.7 µM;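 active means mean activation above a set limit taken from the earlier primary screen, cut at about 11% in these data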
Each line names hits and unclear results; the compound was inactive in the other large screens (follow-up assays come after a bar, where shown).

CC(CCc1ccccn1)(CCc1ccccn1)C(=O)c1ccccc1	none
COc1ccc(/C=N\NC(=O)CCc2c(C)n[nH]c2C)c(OC)c1OC	none
CCOC(=O)c1cc(C(=O)NN)c(C)nc1C	none
CCC(C)Sc1ccc([C@H]2N[C@@](CC(C)C)(C(=O)OC)[C@H]3C(=O)N(CC)C(=O)[C@@H]23)cc1 (some centres not stated)	none
COc1cc(/C=C(/C#N)C(=O)NC(C)c2ccccc2)cc(OC)c1O (configuration not stated)	none
O=C(NNc1ccccc1F)c1ccccc1	none
Cc1cc(C)cc(OCC(=O)NNC(=O)c2ccoc2C)c1	none
CC(=O)c1sc2nc(C)cc(C)c2c1N	TTR transcr act 23 | HuH7 TTR inh inactive | TTR act confirm inactive
CC(C)(C)c1cnnn1-c1ccc(NC(=O)c2ccc3c(c2)OCO3)cc1	none
Cn1cccc1/C=N/NC(=O)C(O)c1ccccc1 (configuration not stated)	TTR transcr act 24.7 | HuH7 TTR inh inactive | TTR act confirm inactive
COC[C@H]1CCCN1c1cccc2c1S(=O)(=O)N(C1CC1)CCCO2	none
CCOC(=O)c1cc2cc(F)ccc2nc1C	TTR transcr act 23 | HuH7 TTR inh inactive | TTR act confirm inactive
Cc1c(/C(O)=C2\C(=O)C(=O)N(CCCN(C)C)C2c2ccco2)cnn1-c1ccccc1 (configuration not stated)	none
COC(=O)[C@]12C[C@H](CC(=O)N3CCN(C(=O)C4CC4)CC3)C(=O)N(Cc3cccc4ccccc34)C1=C[C@H](C(C)C)O[C@@H]2C1CC1	none
O=C(C[n+]1ccccc1)Nc1ccccc1	none
COc1ccc(C(=O)N2CCOC2CNC(=O)C(=O)NCc2ccccc2Cl)cc1 (configuration not stated)	none
O=C(c1ccco1)N1CCN(C(=O)C2CC2)CC1	none
CC(=O)c1ccc(NC(=O)COC(=O)c2ccc(F)cc2F)cc1	none
OCCCNc1ncnc2[nH]ncc12	none
O=S1(=O)N[C@H](Cc2ccccc2)COc2cccc(F)c21	none
COC(=O)[C@]12C[C@H](CC(=O)NCc3ccc(C)o3)C(=O)N(Cc3ccc(Cl)cc3Cl)C1=C[C@H](COCc1ccccc1)O[C@@H]2C	none
O=C(Cc1ccc(NC(=O)C2CCN(C(=O)c3ccccc3)CC2)cc1)Nc1cccc(C(=O)N2CCCC2)c1	none
Cc1ccc(S(=O)(=O)N2C[C@@H]3[C@H]4CC[C@H](C4)[C@@H]3[C@@H](C)C2CC(=O)c2ccccc2)cc1 (some centres not stated)	none
Cc1ccc(SCc2nc(N)nc(Nc3ccccc3C)n2)c(C)c1	TTR transcr act 32 | HuH7 TTR inh inactive | TTR act confirm inactive
Cc1cc(N2CCC(C)CC2)nc2ccccc12	none
O=C(CCNC(=O)c1ccccc1)NNC(=O)c1ccccc1Br	none
CCN(CC)C(=O)C1=C(C)N(Cc2ccc(OC)cc2)C(=O)C(CC(=O)NCc2cccs2)C1 (configuration not stated)	TTR transcr act 23 | HuH7 TTR inh inactive | TTR act confirm inactive
CN(C)c1ccc(NC(=O)CSc2nnc(-c3cnccn3)n2C)cc1	none
COc1ccc(C(Nc2ccccn2)c2c(NC(=O)c3ccco3)sc(C)c2C)cc1OC (configuration not stated)	none
O=C(Nc1cccc(F)c1)O[C@@H]1CC[C@@]23CCCN2C(=O)CCC[C@H]3C1	none
COc1cccc(CN2CCN(S(=O)(=O)c3ccccc3)CC2)c1OC	none
Cc1cccc(NCCC(=O)c2ccc([N+](=O)[O-])cc2)c1C	none
COc1cc(NC(=O)c2ccccc2OCc2ccccc2)cc(OC)c1OC	none
CCC[C@H]1[C@@H](OC(=O)N2CCN(c3ccccc3)CC2)CC[C@@]23CCCN2C(=O)CCC[C@@H]13	none
CC(=O)Oc1ccc(C(=O)Nc2cccc3c2CCCC3)cc1	none
COC(=O)c1cccc(COC(=O)c2cccnc2SC)c1	TTR transcr act 12.5 | HuH7 TTR inh inactive | TTR act confirm inactive
CCCSc1ncnc2[nH]ncc12	TTR transcr act 12.8 | HuH7 TTR inh inactive | TTR act confirm inactive
CCOC(=O)c1c(C)n(C)c2ccc(OCC(O)CN3CCCCCC3)cc12 (configuration not stated)	none
Cc1ccccc1NC(=O)CCCCCN1C(=O)[C@@H]2Cc3ccccc3CN2C1=O	none
Cc1ccc(-c2nc(N)sc2CC(=O)OCC(=O)NC2CCCC(C)C2C)cc1 (configuration not stated)	TTR transcr act 15 | HuH7 TTR inh inactive | TTR act confirm inactive
O=C(COc1ccc(Cl)cc1)NCc1nnc(SCC(=O)NCc2ccc3c(c2)OCO3)o1	none
Cc1cccc2cc(C(c3nnnn3Cc3ccc4c(c3)OCO4)N3CCCC3)c(=O)[nH]c12 (configuration not stated)	TTR transcr act 10.6 | HuH7 TTR inh inactive | TTR act confirm inactive
OC(C#CCN1CCCC1)c1ccccc1 (configuration not stated)	none
COc1cc2c(cc1OC)C(c1cc3cccc(C)c3[nH]c1=O)N(C(=O)c1ccco1)CC2 (configuration not stated)	none
